HT1080 IDH1KD tx = qHTS for induction of synthetic lethality in tumor cells producing 2HG: qHTS for the HT-1080-IDH1KD cell line; AID 686971, 2013; 360,000 compounds, 2% hits; Potency, µM (top dose mostly 46.1 µM), without a hit: at the top dose activity, negative = toxicity, usual class: cytotoxic; HT-1080 IDH1 knockdown viability, ATP luminescence, 48 h;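 note: potency is the fitted concentration of half-maximal effect; 0% = DMSO wells and -100% = cell-free medium wells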
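In this qHTS, HT-1080 cells depleted of IDH1 are exposed for 48 h at 37 °C to compound titrations. Toxicity is scored from CellTiter-Glo luminescence, with DMSO as full viability and medium alone as none.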
IL1B secr inh = qHTS for Inhibitors of Inflammasome Signaling: IL-1-beta AlphaLISA Primary Screen. AID 743279, 2014. THP-1 LPS/ATP IL-1B secretion, AlphaLISA, 16 h; hits give low values. activity change, % at 57.5 µM. 360,000 compounds, 4.7% hits; in the data active = activity change below about -50%; inconclusive = mostly about -30% to -49%
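Secreted IL-1B measured by AlphaLISA bead assay after 16 h compound exposure of THP-1 cells; compounds (final up to 57.5 uM) added 1 h before LPS (250 ng/mL) and ATP (1.25 mM) stimulation; lower signal means less secretion.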
HT1080NT lethal = qHTS for induction of synthetic lethality in tumor cells producing 2HG: qHTS for the HT-1080-NT fibrosarcoma cell line; Potency, µM (top dose mostly 46.1 µM), inactives show at the top dose activity, negative = less viability, usual class: cytotoxic; HT-1080-NT fibrosarcoma viability, CellTiter-Glo ATP luminescence, 48 h; 360,000 compounds, 1.6% hits;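 note: NT is the 2HG producing partner of a matched IDH1 knockdown line; potency is the fitted concentration of half-maximal effect; 0% = DMSO-treated cells and -100% = media-only wells without cells; nearly all actives have a fitted effect of over 55% in size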
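750 cells/well, RPMI + 5% FBS; 2 h settle, compound pin-transfer, 48 h at 37 degrees C. CellTiter-Glo 10 min RT, luminescence. Normalized to DMSO and media-only wells.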
DT40 TDP1 no CPT = qHTS for Inhibitors of human tyrosyl-DNA phosphodiesterase 1 (TDP1): qHTS in cells in absence of CPT; DT40 Tdp1-/- hTDP1 cells, no CPT, ATP luminescence, 48 h; Potency, µM (titrated, usually from 46.2 µM), without a hit: at the highest dose activity change, negative = growth inhibition, usual class: inhibitors; 420,000 compounds, 15% hits; note: potency is the fitted concentration of half-maximal effect; nearly all actives have a fitted effect of over 55% in size
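Stably hTDP1-transfected Tdp1-null chicken DT40 cells were treated with library compounds minus camptothecin and grown for at least 48 hr at 37 °C, after which cellular ATP was quantified by luminescence.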
TDP1 cell CPT = qHTS for Inhibitors of human tyrosyl-DNA phosphodiesterase 1 (TDP1): qHTS in cells in presence of CPT; chicken DT40 Tdp1-/-;hTDP1 cells + 20 nM CPT, ATP luminescence, 48 h; 420,000 compounds, 12% hits; Potency, µM (series often up to 46.2 µM), inactives show at the highest dose activity change, negative = growth inhibition, actives largely listed as inhibitors; note: potency is the fitted concentration of half-maximal effect; nearly all actives have a fitted effect of over 55% in size
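Chicken DT40 Tdp1-/- cells complemented with human TDP1, 400 cells/well, exposed to compounds plus 20 nM camptothecin for at least 48 h at 37 C; viability read as ATP content by CellTiter-Glo luminescence.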
Active calls of the source: *; i = inactive; u = inconclusive; x = not tested or not shown. In the library only some 19% were active in any assay of this set; here they are far more common. Unless noted, calls come from the whole dose curve; as a rule, active = well fitted curve in the direction sought with a large enough effect; inconclusive = small, poorly fitted or top-dose-only effect, or another doubt; inactive = no such curve, though single readings can be large; an effect the other way counts as inactive or inconclusive. Unless noted, % is set by controls: 0 for no effect and ±100 for the full control effect.

SMILES	HT1080 IDH1KD tx	IL1B secr inh	HT1080NT lethal	DT40 TDP1 no CPT	TDP1 cell CPT
O=C(NC(=S)N1CCN(C/C=C/c2ccccc2)CC1)c1ccc(Cl)nc1	-10%	37	-12%	15µM*	23µM*
NC(=O)[C@@H]1CCCN1Cc1nc(Cc2ccccc2Cl)no1	1%	16	0%	0%	-18%
CN(CC(=O)Nc1ccccc1-c1ccccc1)Cc1ccccc1Cl	u	-9	u	u	u
CCCCCCCCC(=O)NC(NC(=S)N1CCOCC1)C(Cl)(Cl)Cl (stereo not given)	11µM*	-7	u	15µM*	u
CCOC(=O)c1c(C)[nH]c(CCC(=O)Nc2ccccc2OCC)c1C	x	x	x	23µM*	u
CCOc1nc(Nc2ccc(OC)cc2OC)nc(OCC)n1	-2%	0	-4%	16µM*	-23%
CC(C)n1c(-c2ccco2)csc1=Nc1cccnc1	u	0	u	u	11µM*
Cc1cccn2c(=O)c(C(=O)NC(C)c3ccccc3)c(O)nc12 (stereo not given)	x	x	x	u	18µM*
O=C(NCCc1ccc(Cl)cc1)C(=O)NCC(c1ccc2c(c1)OCO2)N1CCOCC1 (stereo not given)	x	x	x	-20%	-19%
O=C(NCc1cccs1)C1CCN(c2ccc(S(=O)(=O)N3CCOCC3)cc2Cl)CC1	u	-13	u	2.6µM*	3.7µM*
COc1cccc(/C=N/NC(=O)c2ccc(=O)n(C)c2)c1OC	22%	20	17%	9%	21%
CCCCOC(=O)c1ccc(NC(=O)CSC2=Nc3ccccc3C3CC=NN23)cc1 (stereo not given)	-29%	45	-20%	u	23µM*
CCc1cc2c(Sc3nc4ccccc4s3)ncnc2s1	u	u	5.2µM*	9.2µM*	5.2µM*
OC(c1ccc(F)cc1)c1ncc(-c2ccc3ccccc3c2)[nH]1 (stereo not given)	u	1	u	u	u
COCCn1c(C)cc(C(=O)CSc2nc(C)cc(C)c2C#N)c1C	-13%	-52*	-13%	18µM*	21µM*
C/C(=N\Nc1ccc([N+](=O)[O-])cc1)c1ccc(N)cc1	-7%	-2	u	-25%	-9%
CCOC(=O)C1(Cc2ccc(OC)cc2)CCN(C(=O)Cc2cccnc2)CC1	20%	11	23%	-7%	3%
CC1CN(S(=O)(=O)c2cccc(C(=O)Nc3ccccc3N3CCOCC3)c2)CC(C)O1 (stereo not given)	-4%	-1	-1%	u	u
O=C1NC[C@H](Cc2ccc(O)cc2)N(C[C@@H]2CCCN2C[C@H](Cc2ccccc2)N2C[C@H](Cc3ccc(O)cc3)N(CCc3ccccc3)C(=O)C2=O)C1=O	-16%	u	-17%	18µM*	u
O=c1cc2c(=O)oc3cc(O)c(O)oc3c2c(O)c1O	1%	7	-15%	-27%	u
CSc1nnc(-c2sc3cc(Cl)ccc3c2Cl)n1C	2%	-11	0%	26µM*	u
O=C(CSc1ccc(-c2ccccn2)nn1)Nc1ccc(F)c(F)c1	u	i	u	21µM*	21µM*
Clc1ccc(OCCCCCN2CCCC2)c(Br)c1	u	u	u	23µM*	u
C[C@H](C(=O)CC(=O)OC(C)(C)C)[C@H](O)c1ccccc1	6%	34	5%	-1%	12%
COc1cc2nc(N3CCN(C)CC3)nc(NC3CCN(Cc4ccccc4)CC3)c2cc1OC	11µM*	x	u	11µM*	11µM*
COc1ccc(N2CCN(C(=O)CN(CCc3ccccc3)S(C)(=O)=O)CC2)cc1	-6%	-28	5%	u	u

Compound activity as filed in PubChem BioAssay.
